# GAA spleen mod: lysosomal alpha-glucosidase (human) modulation; human spleen homogenate, 4-MU-alpha-glucoside fluorescence; P10253; Potency, µM (highest dose often 79.9 µM), for the others: top-dose activity change, negative = inhibition, most hits filed as inhibitors; 0.006% of 240,000 active; AID 2112;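 further: 0% = enzyme with vehicle and -100% = no enzyme basal signal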
#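 Compounds were titrated against alpha-glucosidase in spleen homogenate at pH 5.0, with 1 mM 4-methylumbelliferyl substrate for 40 min at 37 C. Reactions were quenched with pH 10 NaOH/glycine and fluorescence measured.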
# GALK inh: galactokinase (human) inhibition; Purified GALK, Kinase-Glo residual ATP luminescence; Potency, µM (series often up to 57.5 µM), without a hit: at the highest dose activity change, negative = inhibition, actives largely listed as inhibitors; 0.007% of 270,000 active; AID 1868
# Target sequence (P51570 whole entry, looked up): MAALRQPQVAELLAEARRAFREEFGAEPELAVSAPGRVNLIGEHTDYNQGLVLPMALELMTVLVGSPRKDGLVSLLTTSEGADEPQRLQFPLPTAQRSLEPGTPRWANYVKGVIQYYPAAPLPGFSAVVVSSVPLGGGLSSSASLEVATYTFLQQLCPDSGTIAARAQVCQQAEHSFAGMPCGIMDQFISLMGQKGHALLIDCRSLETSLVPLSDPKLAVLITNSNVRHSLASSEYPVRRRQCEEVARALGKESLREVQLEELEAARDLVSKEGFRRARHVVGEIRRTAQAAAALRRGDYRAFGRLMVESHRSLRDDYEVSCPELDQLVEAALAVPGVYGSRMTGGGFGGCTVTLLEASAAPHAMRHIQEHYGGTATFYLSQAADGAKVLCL
#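 ATP-depletion format; final 35 uM ATP, 100 uM D-galactose, 5 nM enzyme; pH 8.0 HEPES/Mg2+ buffer; 60 min RT; luminescence read 10 min after detection reagent.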
# PKM2 act: PKM2 (human) enzyme activation | Potency, µM (doses to about 57.5 µM), inactives show at the highest dose activation, actives largely listed as activators | 0.34% of 260,000 active | purified PKM2, Kinase-Glo ATP luminescence, activation; response scale: 0% is enzyme alone, no compound | P14618; further: nearly all actives have a fitted effect of over 55% in size
#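 Purified hPK-M2 (>95% pure) converted ADP (0.1 mM final) to ATP with 0.5 mM PEP in 50 mM imidazole pH7.2, KCl, MgCl2, Tween 20, BSA; 1 h at room temperature. ATP detected by Kinase-Glo luminescence.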
# GAA inhib: alpha-glucosidase (human) inhibition. P10253. purified human GAA, 4-MU-alpha-glucoside fluorescence. Potency, µM (titrated, usually from 76.9 µM), without a hit: top-dose activity change, negative = inhibition, usual class: inhibitors. 0.005% of 200,000 active. AID 1466;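 further: plate controls were uninhibited enzyme wells for no effect and no-enzyme background for full effect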
#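 Read-out is 4-methylumbelliferone fluorescence (Ex 365/Em 440 nm) after NaOH/glycine stop at pH 10. Enzyme 4 nM, substrate 400 uM, pH 5.0 citrate buffer, 20 min room temperature; AC50 from Hill-equation concentration-response.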
# GAA glycogen mod: alters human alpha-glucosidase cleavage of glycogen; recombinant GAA, glycogen substrate, Amplex Red glucose oxidase fluorescence; Potency, µM (highest dose often 76.4 µM), inactives show top-dose activity change, negative = inhibition, most hits filed as inhibitors; 0.38% of 300,000 active; P10253;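 further: 0% = full enzyme reaction and -100% = no-enzyme basal signal; the screen sought inhibitors and activators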
#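 Recombinant human alpha-glucosidase (4 nM final) hydrolysed bovine liver glycogen (30 ug) for 40 min at 37 C in pH 5.0 citrate/phosphate with 0.01% Tween-20. Released glucose detected by glucose oxidase/Amplex Red, Ex 573/Em 610 nm. Compounds up to 77 uM; AC50 from Hill fits.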
# * marks the source's active call; other numbers are inactive results; ? = inconclusive; . = not tested or not shown; [ ] = remark or other dose. Rows were chosen to be rich in hits. Some 0.63% of all compounds tested hit in one or more screens of this group. The call rests on the fitted dose curve; in most records, active means well fitted curve in the direction sought with a large enough effect; inconclusive means small, poorly fitted or top-dose-only effect, or another doubt; inactive means no such curve, though single readings can be large; an effect the other way counts as inactive or inconclusive. Unless noted, on the % scale 0 is the no-effect control and ±100 the full control effect; potency means the concentration at half of the fitted maximal effect.
SMILES,GAA spleen mod,GALK inh,PKM2 act,GAA inhib,GAA glycogen mod
CCOc1ccc2c(c1)s/c(=N\S(=O)(=O)c1ccc(OC)cc1)n2C(F)F,-5%,1%,1.6µM*,-8%,6%
Cc1c(N=Cc2ccncc2)c(=O)n(-c2ccccc2)n1C,0%,-1%,-1%,7%,12µM*
COCCCNC(=S)N1CCN(S(=O)(=O)c2ccc(OC)cc2)CC1,-9%,-1%,0.89µM*,-1%,-9%
Cc1ccc2ccc(C(Nc3ccccn3)c3ccccc3)c(O)c2n1 (centres undefined),-14%,2%,1%,-12%[15.4 µM],-9%[76.3 µM]
COc1ccccc1S(=O)(=O)N1CCN(S(=O)(=O)c2ccccc2C#N)CC1,.,-1%,2µM*,.,1%
O=C(Cn1ncc2c3ccccc3n(Cc3ccccc3F)c2c1=O)N1CCCCC1,.,.,.,.,-13%[76.3 µM]
Nc1nc(N2CCN(C(c3ccccc3)c3ccccc3)CC2)n[nH]1,-2%,7%,-3%,4%,?
CCOc1ccc(NC(=O)CC2C(=O)N(c3ccc(F)cc3)C(=O)N2CCc2sccc2C)cc1 (centres undefined),.,.,.,.,-3%[76.3 µM]
Cn1ncc(S(=O)(=O)Cc2ccccc2)c(Cl)c1=O,10%,2%,15%,-3%[15.4 µM],-1%
O=S(=O)(c1ccccc1F)N1CCN(C(=S)NCc2ccccc2)CC1,-9%,4%,?,-6%,-11%
Cc1ccc(-c2nc3cccc(C)n3c2Nc2ccc3c(c2)OCO3)o1,.,.,.,.,1.8µM*
CC(=O)Nc1cccc(NC(=O)CSc2ccc(-c3cccnc3)nn2)c1,3%,2%,32µM*,0%,5%
CCCCS(=O)(=O)CC(O)CSc1nc(-c2ccc(C)cc2)cc(-c2ccccc2)c1C#N (centres undefined),.,.,.,.,-5%[76.3 µM]
O=c1[nH]cc(F)c(=O)[nH]1,4%,-1%,-6%,-2%[15.4 µM],1%
Cc1cc(NC(=O)CSc2ncn(-c3ccccc3)n2)no1,2%,-3%,25µM*,0%,1%
CCOc1ccc(NC(=O)C2CCN(C(=O)N3CC(C)Oc4ccc(Cl)cc43)CC2)cc1 (centres undefined),.,.,.,.,20%[76.3 µM]
O=C(NCc1ccc(F)cc1)N1CCN(S(=O)(=O)c2ccccc2F)CC1,.,-3%,11µM*,.,-17%
O=Cc1c(NCc2ccco2)nc2ccccn2c1=O,4%,2%,25%,-1%,-5%
FC(F)(F)c1cccc(-n2cccc2/C=N/n2cnnc2)c1,5%,5%,20µM*,-3%,-7%
Cc1ccc(/C=c2/sc3n(c2=O)CCCN=3)o1,-18%,-1%,12%,-12%,5%
COc1cccc(CNC(=O)N2CCN(S(=O)(=O)c3ccc(C)cc3)CC2)c1,.,-1%,11µM*,.,2%
COC(=O)C(N)Cc1ccc(O)c(O)c1 (centres undefined),-11%,-2%,11%,-3%,3.1µM*
Cc1ccccc1-c1nnn(CC(=O)N2CCN(S(=O)(=O)c3ccc(Cl)cc3)CC2)n1,-6%,0%,?,-8%,-10%
CCC(C)(C)n1nnnc1C(c1ccc2ncccc2c1)N1CCN(c2ccc(O)cc2)CC1 (centres undefined),3%,1%,16%,.,1.4µM*
O=C(NCc1ccc(/C=c2\sc3n(c2=O)CCN=3)o1)C(=O)Nc1ccccc1,-5%,3%,20µM*,-1%,-28%
SMILES,GAA spleen mod,GALK inh,PKM2 act,GAA inhib,GAA glycogen mod
COC(=O)/C=C/c1cc(O)ccc1O,-5%,.,.,.,.
CCOC(=O)CC(NC(=O)CCc1c(C)nc2c(c1C)c(=O)n(C)c(=O)n2C)c1ccc(OCC)c(OC)c1 (centres undefined),.,.,.,.,19%[76.3 µM]
CC(C)Sc1ncc(Cl)c(C(=O)Nc2ccc(S(=O)(=O)N3CCCCC3C)cc2)n1 (centres undefined),.,.,.,.,-13%[76.3 µM]
Cc1nn(C(C)C(=O)Nc2ccccc2C(F)(F)F)c(=O)c2c1sc1ccccc12 (centres undefined),.,.,.,.,-16%[76.3 µM]
CCN(CC)c1ccc(NC(=S)NC(=O)c2ccco2)cc1,-9%,2%,-2%,13%,11µM*
CCOc1ccccc1-c1noc(CSc2nnc(-c3ccncc3)n2-c2ccc(F)cc2)n1,.,.,.,.,12%[76.3 µM]
